According to PubChem BioAssay (NCATS):
Several values for one entry are separate records, joined by “and”; a condition that tells them apart may be missing. Identical values can stand only once. Results filed as inconclusive are left out. Activity calls are given as the source filed them. Unless noted, calls follow the shape of the dose curve; as a rule, active = well fitted inhibition curve with a large enough effect; inconclusive = small, poorly fitted or top-dose-only effect; inactive = flat fitted curve, though single readings scatter.

Tests used:
[1] = Drug repurposing screens with cells derived from glioblastoma tumor samples (AID 1345199); details: GBM patient neurospheres viability, ATP luminescence, 48 h; also: nearly all actives have a fitted effect of over 40% in size; also: potency is read from the fitted curve at half-maximal effect; as to activity, negative = cell killing: % is scaled to controls: 0 for no effect and ±100 for the full control effect
Summary of the method: (§1)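 Primary testing used CD133+ neurospheres from four GBM patients, seven concentrations, 48 h exposure and ATP-based viability; confirmation added three slower-growing patient lines.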

astro = control astrocytes; experiment: as above; details: viability, ATP luminescence, 48 h; series mostly up to 45.9 µM
Summary of the method: as §1

[2] = target: Nuclear receptor subfamily 1 group I member 2 (Rattus norvegicus) (UniProt Q9R1A7); experiment: qHTS assay for small molecule activators of the rat pregnane X receptor (rPXR) signaling pathway (AID 651751; call rule not given here; also: 0% is about no effect); details: rPXR reporter cells, luciferase (One-Glo), 24 h
Nuclear receptor subfamily 1 group I member 2 (Rattus norvegicus), sequence (Q9R1A7 whole entry, looked up): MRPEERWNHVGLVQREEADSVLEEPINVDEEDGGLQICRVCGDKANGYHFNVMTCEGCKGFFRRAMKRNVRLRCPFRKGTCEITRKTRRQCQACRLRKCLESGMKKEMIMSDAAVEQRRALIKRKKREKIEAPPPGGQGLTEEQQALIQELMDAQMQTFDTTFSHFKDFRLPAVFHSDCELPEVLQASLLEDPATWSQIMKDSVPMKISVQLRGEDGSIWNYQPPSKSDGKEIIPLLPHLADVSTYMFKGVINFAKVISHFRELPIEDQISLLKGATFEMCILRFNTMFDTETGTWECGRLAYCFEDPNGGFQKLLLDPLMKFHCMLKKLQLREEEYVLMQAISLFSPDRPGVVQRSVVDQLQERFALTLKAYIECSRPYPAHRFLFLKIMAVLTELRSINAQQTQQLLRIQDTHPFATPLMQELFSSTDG

[3] = qHTS assay for small molecule activators of the human pregnane X receptor (PXR) signaling pathway (AID 720659; call rule not given here; also: 0% is about no effect); details: DPX-2 HepG2 CYP3A4-luciferase, 24 h; series mostly up to 92.3 µM
[4] = at 45.9 µM (top of the series), tumour line B
[5] = at 45.9 µM (top of the series), tumour line D
[6] = at 46 µM (top of the series), tumour line A
[7] = at 46.1 µM (top of the series), tumour line C
[8] = at 20 µM (top of the series), tumour line C
[9] = at 21.2 µM (top of the series), tumour line B
[10] = at 21.2 µM (top of the series), tumour line D

NC(=O)N/N=C/c1ccc([N+](=O)[O-])o1
inactive: activity, negative = cell killing [1, 4] 2.52% | activity, negative = cell killing [1, 5] -11.8% | activity, negative = cell killing [1, 6] -13.9% | activity, negative = cell killing [1, 7] 14.2% | Potency (astro) | max response [2] -8.95% and -7.82% | outcome [3]

CC[C@@]1(c2ccccc2)NC(=O)N(C)C1=O
inactive: activity, negative = cell killing [1, 4] -13.7% | activity, negative = cell killing [1, 5] -9.17% | activity, negative = cell killing [1, 7] 9.18% | Potency (astro)

COc1ccc(Cl)cc1C(=O)NCCc1ccc(S(=O)(=O)NC(=O)NC2CCCCC2)cc1
inactive: activity, negative = cell killing [1, 4] 5.08% | activity, negative = cell killing [1, 5] -17.4% | activity, negative = cell killing [1, 6] -29% | activity, negative = cell killing [1, 7] -8.3% | Potency (astro) | max response [2] 1.29%

O=C1O[C@H](CO)[C@@H](O)[C@H](O)[C@H]1O
inactive: activity, negative = cell killing [1, 4] -6.95% | activity, negative = cell killing [1, 5] 6.72% | activity, negative = cell killing [1, 7] 0.13% | Potency (astro)

COc1ccc2[nH]c(S(=O)Cc3ncc(C)c(OC)c3C)nc2n1 (centres undefined)
inactive: activity, negative = cell killing [1, 4] -28.9% | activity, negative = cell killing [1, 5] -21.6% | Potency (astro)
active: Potency ([1]; tumour line A) 11.2 µM

CCCOC(=O)c1ccccc1
inactive: activity, negative = cell killing [1, 4] -11.5% | activity, negative = cell killing [1, 5] 1.56% | activity, negative = cell killing [1, 6] -26.7% | activity, negative = cell killing [1, 7] -15.4% | Potency (astro)

CCC(=O)c1ccc(O)cc1
inactive: activity, negative = cell killing [1, 4] -5.56% | activity, negative = cell killing [1, 5] -10.1% | activity, negative = cell killing [1, 6] -28.1% | activity, negative = cell killing [1, 7] -21.6% | Potency (astro)

CC(O)COc1ccccc1 (centres undefined)
inactive: activity, negative = cell killing [1, 4] -16.3% | activity, negative = cell killing [1, 5] 2.5% | activity, negative = cell killing [1, 6] -19.2% | activity, negative = cell killing [1, 7] -0.412% | Potency (astro) | max response [2] 0.833% | outcome [3]

CC1(C)OC(=O)NC1=O
inactive: activity, negative = cell killing [1, 4] -11.2% | activity, negative = cell killing [1, 5] -10.8% | activity, negative = cell killing [1, 6] -19.4% | activity, negative = cell killing [1, 7] 10.3% | Potency (astro)

Cc1cc2c(cc1S(N)(=O)=O)S(=O)(=O)CCC2
inactive: activity, negative = cell killing [1, 8] 4.86% | activity, negative = cell killing [1, 9] -8.12% | activity, negative = cell killing [1, 10] 3.88% | activity, negative = cell killing ([1]; at 21.3 µM (top of the series), tumour line A) -0.554% | Potency (astro)

C[C@](N)(Cc1ccc(O)cc1)C(=O)O
inactive: activity, negative = cell killing [1, 4] -4.97% | activity, negative = cell killing [1, 5] 3.89% | activity, negative = cell killing [1, 6] -16.9% | activity, negative = cell killing [1, 7] 0.308% | Potency (astro)

CC(COc1ccccc1)NC(C)C(O)c1ccc(O)cc1 (centres undefined)
inactive: activity, negative = cell killing [1, 8] -3.58% | activity, negative = cell killing [1, 9] -2.68% | activity, negative = cell killing [1, 10] -14.2% | Potency (astro)

O=C(O)c1ccccn1
inactive: activity, negative = cell killing [1, 4] -12% | activity, negative = cell killing [1, 5] -3.68% | activity, negative = cell killing [1, 6] -22.3% | activity, negative = cell killing [1, 7] 1.95% | Potency (astro)

O=C(O)CN1C(=O)c2cccc3cccc(c23)C1=O
inactive: activity, negative = cell killing [1, 4] -8.91% | activity, negative = cell killing [1, 5] -13.3% | activity, negative = cell killing [1, 6] -27.1% | activity, negative = cell killing [1, 7] -19.2% | Potency (astro)

CC(C(O)c1ccc(O)cc1)N1CCC(Cc2ccccc2)CC1 (centres undefined)
active: Potency ([1]; tumour line A) 2.82 µM | Potency ([1]; tumour line B) 35.5 µM | Potency ([1]; tumour line D) 12.6 µM
inactive: activity, negative = cell killing [1, 7] -15.9% | Potency (astro)

CN1[C@@H]2CC[C@H]1CC(OC(=O)C(O)c1ccccc1)C2 (some centres undefined)
inactive: activity, negative = cell killing [1, 4] -0.798% and -13.6% and 4.01% | activity, negative = cell killing [1, 5] -19% and -5.08% and -5.73% | activity, negative = cell killing [1, 7] 11.2% and -12.9% and 5.16% | Potency (astro)

CC(CN1c2ccccc2Sc2ccccc21)N(C)C (centres undefined)
active: Potency ([1]; tumour line A) 14.1 µM | Potency ([1]; tumour line B) 20 µM | Potency ([1]; tumour line D) 22.4 µM | Potency (astro) 20 µM
inactive: activity, negative = cell killing [1, 7] -1.52% | max response [2] 3.22%

OCC(CO)N[C@H]1C[C@](O)(CO)[C@@H](O)[C@H](O)[C@H]1O
inactive: activity, negative = cell killing [1, 4] -9.88% | activity, negative = cell killing [1, 5] 10.9% | activity, negative = cell killing [1, 6] -13.3% | activity, negative = cell killing [1, 7] -4.04% | Potency (astro)

Cc1cc2nc3c(=O)[nH]c(=O)nc-3n(C[C@H](O)[C@H](O)[C@H](O)CO)c2cc1C
inactive: activity, negative = cell killing [1, 4] -19.3% and -6.89% | activity, negative = cell killing [1, 5] -1.31% and -6.94% | activity, negative = cell killing [1, 6] -12.8% and -5.49% | activity, negative = cell killing [1, 7] -0.108% and 21.1% | Potency (astro) | max response [2] 2.07%

O=C1O[C@H]([C@@H](O)CO)C(O)=C1O
inactive: activity, negative = cell killing [1, 4] -10.4% and -5.65% | activity, negative = cell killing [1, 5] -12.1% and -20.9% | activity, negative = cell killing [1, 6] -0.597% | activity, negative = cell killing [1, 7] -3.99% and -11% | Potency (astro) | max response [2] 2.78% and -0.0955% | outcome [3]
